# In PubChem BioAssay AID588676 (Johns Hopkins Ion Channel Center, 2011):
# Hit rate of the full screen: of about 310,000 compounds, about 3,900 (1.3%) were called active.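 The calls were made as follows: active = calcium-response B-score plate-corrected more than 3 library SD below zero, starting fluorescence within 5 deviations, no agonist response on first addition; inactive = the rest.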 The sample as a whole holds a higher share of actives than the screen did.
# Target: Mas-related G-protein coupled receptor member X1 (Homo sapiens) (UniProt Q96LB2)
# Sequence (Q96LB2 whole entry, looked up): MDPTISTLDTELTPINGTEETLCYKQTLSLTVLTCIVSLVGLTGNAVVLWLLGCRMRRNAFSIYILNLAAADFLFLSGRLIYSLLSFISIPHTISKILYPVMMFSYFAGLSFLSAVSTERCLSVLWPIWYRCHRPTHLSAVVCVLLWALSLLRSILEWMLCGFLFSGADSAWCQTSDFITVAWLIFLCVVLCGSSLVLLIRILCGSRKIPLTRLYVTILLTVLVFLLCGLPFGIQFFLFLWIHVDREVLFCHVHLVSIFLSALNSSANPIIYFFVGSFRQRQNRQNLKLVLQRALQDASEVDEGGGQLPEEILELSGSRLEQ
# Assay: blockade of BAM8-22-evoked MrgX1 calcium response – HEK293 cells, Fluo-4 calcium flux, primary screen (AID 588676);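 as to B-score: peak minus trough fluorescence over baseline after final BAM8-22 challenge near maximal dose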
# Settings: Fluo-4, BAM8-22 antagonism, at 10 µM; stronger effect = lower value
row,Structure (SMILES),B-score
1,FC(F)Oc1ccc(NC(=S)NCc2ccco2)cc1Cl,-4.6 (active)
2,N#Cc1cccc(CN2CCC(=O)N([C@H](CO)c3ccccc3)CC2)c1,inactive
3,CC(C)CC(O)C1CCN(C(=O)CCc2nnc(-c3ccc4c(c3)OCO4)o2)CC1 (stereo not drawn),inactive
4,CCN(CC(=O)Nc1cc(Cl)ccc1C)C(=O)Cn1c(=O)cnc2ccccc21,inactive
5,O=C(NC(=S)Nc1cccc(-c2ccc(CO)o2)c1)c1cccs1,inactive
6,Cc1c(S(=O)(=O)NC(C)c2ccccc2)c(=O)n(C)c(=O)n1C (stereo not drawn),inactive
7,CCOc1ccc(CCNC(=O)C2CCN(c3ccc(N4CCOCC4)nn3)CC2)cc1OCC,inactive
8,O=C(O)CSC(NC(=O)c1cccnc1)(C(F)(F)F)C(F)(F)F,-5.59 (active)
9,Cc1cc(C)c(C#N)c(Nc2cccc(Br)c2)n1,inactive
10,C=CCn1c(=NC(=O)c2cccs2)sc2cc(NC(C)=O)ccc21,inactive
11,COc1cc(C(=O)N(Cc2ccc(N(C)C)cc2)C2CCS(=O)(=O)C2)cc(OC)c1OC (stereo not drawn),-4.58 (active)
12,CNC(=S)N1CCN(c2ccccn2)CC1,inactive
13,CCN1CCN(C2CCCCC2NS(=O)(=O)c2ccc(Cl)cc2)CC1 (stereo not drawn),inactive
14,O=C(Nc1ncccc1O)c1ccc(S(=O)(=O)N2CCCC2)cc1,inactive
15,COc1ccccc1CNC(=O)C1CCCN(S(=O)(=O)c2cccc3cccnc23)C1 (stereo not drawn),inactive
16,O=C(Nc1cccnc1Cl)c1cc(-c2ccccc2O)on1,inactive
17,COc1ccc2c(c1)C(=O)Nc1cc(Cl)ccc1N2,inactive
18,Cc1nccn1CCCNC(=O)CC1C(=O)NCCN1Cc1ccc(Cl)c(F)c1 (stereo not drawn),inactive
19,CC(Oc1ccc(F)cc1)C(=O)Nc1ccccc1C(=O)NC1CC1 (stereo not drawn),-5.83 (active)
20,Cc1cc(OC(C)C(=O)Nc2ccc(S(=O)(=O)Nc3onc(C)c3C)cc2)cc(C)c1Cl (stereo not drawn),inactive

row,Structure (SMILES),B-score
1,Cc1ccc(C)c(NC(=O)C2Cc3ccccc3CN2C(=O)OCc2ccccc2)c1 (stereo not drawn),inactive
2,CCN1CCN(c2cc3nc(C)n(Cc4ccccc4)c(=O)c3cc2NC(=O)c2ccccc2F)CC1,inactive
3,Cc1ccc(C(C(=O)NC2CCCCC2)N(C(=O)c2csnn2)C2CC2)o1 (stereo not drawn),-7.09 (active)
4,COC(=O)c1ccc(NC(=O)CSc2nc(N)c(NC(=O)c3ccc(Br)o3)c(=O)[nH]2)cc1,inactive
5,Cc1cc(C)n(CCNC(=O)CC2C(=O)NCCN2Cc2ccc(C)o2)n1 (stereo not drawn),-4.73 (active)
6,Oc1c(Cl)cc(Cl)c(Cl)c1Cc1c(O)c(Cl)cc(Cl)c1Cl,-8.06 (active)
7,Fc1cccc(Cc2noc(CN3CCN(c4cnccn4)CC3)n2)c1,inactive
8,CC(C)CNC(=S)NC(=O)c1ccc(Cl)cc1,inactive
9,COc1ccc(-c2cc(C(=O)N(C)Cc3ccc(OC)c(OC)c3OC)c3ccccc3n2)cc1OC,inactive
10,COCCCNC(=O)C1CCN(c2ccc(N3CCOCC3)nn2)CC1,-6.39 (active)
11,O=C(Nc1cccc([N+](=O)[O-])c1)N1CCc2ccccc2C1,inactive
12,CCOc1ccc(NC(=O)CSc2nc3c(c(=O)n2-c2ccccc2OC)SCC3)cc1,inactive
13,Cc1ccc(S(=O)(=O)Nc2nc3ccccc3nc2N2CCc3ccccc3C2)cc1,inactive
14,CCOc1cc2c(Cl)ncnc2c(OCC)c1OCC,inactive
15,C[C@@H](NC(=O)OC(C)(C)C)c1nnc(S(=O)(=O)Cc2ccccc2)o1,inactive
16,O=C(COC(=O)Cn1cnc2ccccc21)Nc1cccc2c1C(=O)c1ccccc1C2=O,inactive
17,COc1ccc(-c2nn(C)c(=O)c3ccccc23)cc1CNC(=O)C1CCCCC1,inactive
18,COc1ccc(Cl)cc1NC(=O)CNc1ccccc1F,inactive
19,O=C1CSC(=S)N1c1ccc(Cl)c(Cl)c1,inactive
20,CCOc1ccc(CC(=O)Nc2ccc(S(=O)(=O)Nc3cc(C)on3)cc2)cc1OCC,-7.96 (active)

row,Structure (SMILES),B-score
1,Cc1ccc(OCc2nc3ccccc3n2C)cc1,inactive
2,O=C(Nc1ccc(Cl)cc1)c1cc2nc(C3CC3)cc(C(F)(F)F)n2n1,inactive
3,CSCC[C@H](NC(=O)N1CCn2c1nc1ccccc12)C(=O)NCc1ccc2c(c1)OCO2,inactive
4,Cc1cc(=O)oc2cc(NC(=O)C3CC(=O)N(Cc4ccccc4)C3)ccc12 (stereo not drawn),-7.83 (active)
5,CCOc1ccc(NC(=O)COc2ccc(C(=O)NC3CCCc4ccccc43)cc2OC)cc1 (stereo not drawn),inactive
6,CCCC(=O)Nc1ccc2c(c1)nc(CCNC(=O)c1ccco1)n2C,inactive
7,O=C(NC(=S)N1CCc2ccccc21)c1ccco1,inactive
8,O=C1CCC(C(=O)N2CCN(c3ccccc3Cl)CC2)CN1CC1CCCCC1 (stereo not drawn),inactive
9,O=C(CSc1nnnn1-c1ccc(O)cc1)N1N=C(c2ccc3ccccc3c2)CC1c1ccccc1 (stereo not drawn),inactive
10,COc1ccc(S(=O)(=O)N2CCC(C(=O)NCCC(=O)NCc3cccc(OC)c3)CC2)cc1,inactive
11,CCCNC(=O)CSc1nc(Cc2ccccc2)nc2ccccc12,inactive
12,CCOc1ccc(S(=O)(=O)Nc2ccc(C(=O)NCCCN3CCCC3=O)cc2)cc1,-9 (active)
13,Cn1sc(=O)c2cc(S(=O)(=O)NC3CC3)ccc21,inactive
14,Cc1cccc(N2CCN(C(=O)/C=C/c3ccco3)CC2)c1C,inactive
15,O=C(Cc1nc2ccccc2[nH]c1=O)c1ccc(Cl)cc1,-5.73 (active)
16,COc1ccccc1NC(=O)CCC(=O)OC(C)C(=O)c1ccccc1 (stereo not drawn),inactive
17,CC(C)Oc1ccc(C(CC(=O)N2CCOCC2)C(C)C)cc1 (stereo not drawn),inactive
18,Cc1nn(C)c(C)c1Sc1ccccc1N,inactive
